Screen size: about 5,500 compounds; about 2,000 (36%) were called active. Another 18% or so got no clear call; they are omitted. The list shows a part of the results. Values without a mark were called inactive. Rule as the data show it: active = normalized growth mostly below about 0.91 (no sharp cut-off); inconclusive = no clear call, values can overlap the other calls; inactive = mostly above about 0.92.
Assay: chemical genetic growth profiling, strain panel (AID 1159580);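 also: tested at 20 µM; growth read once vehicle control cultures reached saturation at 30 °C; 1 = growth at the plate median or of vehicle wells; lower values mean less growth of the strain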
Conditions: growth OD

Structure (SMILES): COc1ccc2c(c1)O[C@@H]1COc3cc(OC)c(OC)cc3[C@@H]1C2=O
- normalized growth (S. cerevisiae deletion strains, locus YJR043C, strain POL32, hits give low values): 0.719 (active)
- normalized growth (S. cerevisiae deletion strains, locus YJR066W, strain TOR1, hits give low values): 0.92
- normalized growth (S. cerevisiae deletion strains, locus YJR075W, strain HOC1, hits give low values): 0.776 (active)
- normalized growth (S. cerevisiae deletion strains, locus YKL009W, strain mrt4, hits give low values): 1.01
- normalized growth (S. cerevisiae deletion strains, locus YKL068W, hits give low values): 0.984
- normalized growth (S. cerevisiae deletion strains, locus YKL085W, strain MDH1 (second series), hits give low values): 0.984
- normalized growth (S. cerevisiae deletion strains, locus YKL085W, strain MDH1, hits give low values): 0.984
- normalized growth (S. cerevisiae deletion strains, locus YKL160W, strain elf1, hits give low values): 0.428 (active)
- normalized growth (S. cerevisiae deletion strains, locus YKR001C, strain vps1, hits give low values): 0.912
- normalized growth (S. cerevisiae deletion strains, locus YKR026C, strain gcn3, hits give low values): 0.992
- normalized growth (S. cerevisiae deletion strains, locus YKR091W, strain srl3, hits give low values): 0.988
- normalized growth (S. cerevisiae deletion strains, locus YLL001W, strain dnm1, hits give low values): 0.794 (active)
- normalized growth (S. cerevisiae deletion strains, locus YLL026W, hits give low values): 0.557 (active)
- normalized growth (S. cerevisiae deletion strains, locus YLL041C, strain sdh2, hits give low values): 0.674 (active)
- normalized growth (S. cerevisiae deletion strains, locus YLR027C, strain aat2, hits give low values): 0.445 (active)
- normalized growth (S. cerevisiae deletion strains, locus YLR039C, strain RIC1, hits give low values): 0.914
- normalized growth (S. cerevisiae deletion strains, locus YLR058C, strain SHM2, hits give low values): 0.9
- normalized growth (S. cerevisiae deletion strains, locus YLR102C, strain apc9, hits give low values): 0.696 (active)
- normalized growth (S. cerevisiae deletion strains, locus YLR113W, strain HOG1, hits give low values): 0.983
- normalized growth (S. cerevisiae deletion strains, locus YLR221C, strain rsa3, hits give low values): 0.377 (active)
- normalized growth (S. cerevisiae deletion strains, locus YLR258W, strain gsy2, hits give low values): 0.705 (active)
- normalized growth (S. cerevisiae deletion strains, locus YLR262C, strain YPT6 (second series), hits give low values): 0.994
- normalized growth (S. cerevisiae deletion strains, locus YLR262C, strain YPT6, hits give low values): 0.928
- normalized growth (S. cerevisiae deletion strains, locus YLR268W, strain sec22, hits give low values): 0.739 (active)
- normalized growth (S. cerevisiae deletion strains, locus YLR320W, strain mms22, hits give low values): 0.228 (active)
- normalized growth (S. cerevisiae deletion strains, locus YLR342W, strain FKS1, hits give low values): 0.665 (active)
- normalized growth (S. cerevisiae deletion strains, locus YLR357W, strain rsc2, hits give low values): 0.932
- normalized growth (S. cerevisiae deletion strains, locus YLR370C, strain arc18, hits give low values): 0.984
- normalized growth (S. cerevisiae deletion strains, locus YLR371W, strain rom2, hits give low values): 0.854 (active)
- normalized growth (S. cerevisiae deletion strains, locus YLR384C, strain iki3, hits give low values): 1.01
- normalized growth (S. cerevisiae deletion strains, locus YLR418C, strain cdc73, hits give low values): 0.546 (active)
- normalized growth (S. cerevisiae deletion strains, locus YML016C, strain PPZ1, hits give low values): 0.84 (active)
- normalized growth (S. cerevisiae deletion strains, locus YML032C, strain rad52, hits give low values): 0.521 (active)
- normalized growth (S. cerevisiae deletion strains, locus YML120C, strain ndi1, hits give low values): 0.59 (active)
- normalized growth (S. cerevisiae deletion strains, locus YML124C, strain tub3, hits give low values): 0.874 (active)
- normalized growth (S. cerevisiae deletion strains, locus YMR058W, strain fet3, hits give low values): 0.537 (active)
- normalized growth (S. cerevisiae deletion strains, locus YMR078C, strain ctf18, hits give low values): 0.373 (active)
- normalized growth (S. cerevisiae deletion strains, locus YMR125W, strain sto1, hits give low values): 0.612 (active)
- normalized growth (S. cerevisiae deletion strains, locus YMR129W, hits give low values): 0.908 (active)
- normalized growth (S. cerevisiae deletion strains, locus YMR205C, strain PFK2, hits give low values): 0.23 (active)
- normalized growth (S. cerevisiae deletion strains, locus YMR223W, strain ubp8, hits give low values): 0.78 (active)
- normalized growth (S. cerevisiae deletion strains, locus YMR231W, strain pep5, hits give low values): 0.991
- normalized growth (S. cerevisiae deletion strains, locus YMR263W, strain SAP30, hits give low values): 0.922
- normalized growth (S. cerevisiae deletion strains, locus YMR307W, strain GAS1, hits give low values): 0.909
- normalized growth (S. cerevisiae deletion strains, locus YNL067W, strain RPL9B, hits give low values): 0.858 (active)
- normalized growth (S. cerevisiae deletion strains, locus YNL071W, strain lat1, hits give low values): 0.246 (active)
- normalized growth (S. cerevisiae deletion strains, locus YNL153C, strain GIM3, hits give low values): 0.597 (active)
- normalized growth (S. cerevisiae deletion strains, locus YNL183C, strain NPR1, hits give low values): 0.927
- normalized growth (S. cerevisiae deletion strains, locus YNL209W, strain ssb2, hits give low values): 1.01
- normalized growth (S. cerevisiae deletion strains, locus YNL233W, strain BNI4, hits give low values): 0.427 (active)
- normalized growth (S. cerevisiae deletion strains, locus YNL248C, strain rpa49, hits give low values): 0.814 (active)
- normalized growth (S. cerevisiae deletion strains, locus YNL250W, strain rad50, hits give low values): 0.936
- normalized growth (S. cerevisiae deletion strains, locus YNL271C, strain bni1, hits give low values): 0.963
- normalized growth (S. cerevisiae deletion strains, locus YNL298W, strain CLA4, hits give low values): 0.97
- normalized growth (S. cerevisiae deletion strains, locus YNL307C, strain MCK1, hits give low values): 0.183 (active)
- normalized growth (S. cerevisiae deletion strains, locus YNL322C, strain KRE1 (second series), hits give low values): 0.761 (active)
- normalized growth (S. cerevisiae deletion strains, locus YNR049C, strain mso1, hits give low values): 0.951
- normalized growth (S. cerevisiae deletion strains, locus YNR052C, strain pop2, hits give low values): 0.948
- normalized growth (S. cerevisiae deletion strains, locus YOL012C, strain htz1): 0.241
- normalized growth (S. cerevisiae deletion strains, locus YOL147C, strain pex11, hits give low values): 0.25 (active)
- normalized growth (S. cerevisiae deletion strains, locus YOR001W, strain rrp6, hits give low values): 0.689 (active)
- normalized growth (S. cerevisiae deletion strains, locus YOR061W, strain CKA2, hits give low values): 0.967
- normalized growth (S. cerevisiae deletion strains, locus YOR069W, strain VPS5, hits give low values): 0.905 (active)
- normalized growth (S. cerevisiae deletion strains, locus YOR070C, strain gyp1, hits give low values): 0.528 (active)
- normalized growth (S. cerevisiae deletion strains, locus YOR080W, strain dia2, hits give low values): 0.839 (active)
- normalized growth (S. cerevisiae deletion strains, locus YOR083W, strain WHI5, hits give low values): 0.916
- normalized growth (S. cerevisiae deletion strains, locus YOR106W, strain vam3, hits give low values): 0.871
- normalized growth (S. cerevisiae deletion strains, locus YOR136W, strain idh2, hits give low values): 0.767 (active)
- normalized growth (S. cerevisiae deletion strains, locus YOR144C, strain elg1, hits give low values): 0.573 (active)
- normalized growth (S. cerevisiae deletion strains, locus YOR184W, strain ser1, hits give low values): 0.896
- normalized growth (S. cerevisiae deletion strains, locus YOR231W, strain MKK1, hits give low values): 0.977
- normalized growth (S. cerevisiae deletion strains, locus YOR265W, strain rbl2, hits give low values): 0.797 (active)
- normalized growth (S. cerevisiae deletion strains, locus YOR270C, strain vph1, hits give low values): 0.593 (active)
- normalized growth (S. cerevisiae deletion strains, locus YOR290C, strain snf2, hits give low values): 0.315 (active)
- normalized growth (S. cerevisiae deletion strains, locus YOR316C, strain cot1, hits give low values): 0.771 (active)
- normalized growth (S. cerevisiae deletion strains, locus YPL051W, strain arl3, hits give low values): 0.803 (active)
- normalized growth (S. cerevisiae deletion strains, locus YPL055C, strain LGE1, hits give low values): 0.775
- normalized growth (S. cerevisiae deletion strains, locus YPL078C, strain atp4, hits give low values): 0.635 (active)
- normalized growth (S. cerevisiae deletion strains, locus YPL106C, strain sse1, hits give low values): 1.04
- normalized growth (S. cerevisiae deletion strains, locus YPL240C, strain hsp82, hits give low values): 0.714 (active)
- normalized growth (S. cerevisiae deletion strains, locus YPL256C, strain CLN2, hits give low values): 1.01
- normalized growth (S. cerevisiae deletion strains, locus YPR119W, strain clb2, hits give low values): 0.731 (active)
- normalized growth (S. cerevisiae deletion strains, locus YPR141C, strain kar3, hits give low values): 0.959
- normalized growth (S. cerevisiae deletion strains, locus YPR163C, strain tif3, hits give low values): 0.438 (active)
- normalized growth (S. cerevisiae deletion strains, locus YPR167C, strain met16, hits give low values): 0.886 (active)
- normalized growth (S. cerevisiae deletion strains, strain wtn01, hits give low values): 0.686 (active)
- normalized growth (S. cerevisiae strains, strain wild type, hits give low values): 0.753 (active)
